# Laboratory results published in PubChem BioAssay (EPA / NIEHS).
# Several values for one entry are separate records, joined by “and”; a condition that tells them apart may be missing. Equal entries are not always repeated. Inconclusive results are not listed. Activity calls are given as the source filed them. Rule for the calls: active = hit-call score of the fitted dose curve at least 0.9, where 1 is the maximum; inconclusive = response in the unintended direction; inactive = score below 0.9.
# Biological target: human Sirtuin 2 (SIRT2), SIRT2 (gene 22933) (UniProt Q8IXJ6)
# Sequence (Q8IXJ6 whole entry, looked up): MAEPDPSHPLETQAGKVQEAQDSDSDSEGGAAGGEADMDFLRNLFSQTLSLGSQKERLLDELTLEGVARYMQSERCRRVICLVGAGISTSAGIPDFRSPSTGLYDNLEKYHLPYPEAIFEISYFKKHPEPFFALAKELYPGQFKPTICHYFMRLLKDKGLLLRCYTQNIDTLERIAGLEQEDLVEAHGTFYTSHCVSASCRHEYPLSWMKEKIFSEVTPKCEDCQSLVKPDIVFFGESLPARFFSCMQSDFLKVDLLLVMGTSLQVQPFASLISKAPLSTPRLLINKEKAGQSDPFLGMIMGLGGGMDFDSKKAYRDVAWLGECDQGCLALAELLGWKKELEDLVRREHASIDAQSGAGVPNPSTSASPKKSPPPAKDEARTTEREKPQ
# Test: NVS_ENZ_hSIRT2: NovaScreen (NVS) Enzymatic Assay for human Sirtuin 2 (SIRT2) (AID 2283217)
# Summary of the method: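 Single-point duplicate screen at 25 uM, then concentration-response (max 50 uM) for chemicals passing threshold. Enzyme activity of recombinant human SIRT2 measured after 1 hr by fluorescence with mobility-shift separation of product; DMSO baseline.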
row,SMILES,AC50
1,Oc1ccc(Cl)cc1Cc1ccccc1,3.4 µM (active) and 9.3 µM (active)
2,CCC(C)(C)C(=O)OC1=C(c2ccc(Cl)cc2Cl)C(=O)OC12CCCCC2,18.9 µM (active)
3,O=S(=O)(O)C(F)(F)C(F)(F)C(F)(F)C(F)(F)C(F)(F)C(F)(F)C(F)(F)C(F)(F)F,6.66 µM (active)
4,CCCN(CCOc1c(Cl)cc(Cl)cc1Cl)C(=O)n1ccnc1,10.8 µM (active)

# Biological target: human Sirtuin 1 (SIRT1), SIRT1 (gene 23411) (UniProt Q96EB6)
# Sequence (Q96EB6 whole entry, looked up): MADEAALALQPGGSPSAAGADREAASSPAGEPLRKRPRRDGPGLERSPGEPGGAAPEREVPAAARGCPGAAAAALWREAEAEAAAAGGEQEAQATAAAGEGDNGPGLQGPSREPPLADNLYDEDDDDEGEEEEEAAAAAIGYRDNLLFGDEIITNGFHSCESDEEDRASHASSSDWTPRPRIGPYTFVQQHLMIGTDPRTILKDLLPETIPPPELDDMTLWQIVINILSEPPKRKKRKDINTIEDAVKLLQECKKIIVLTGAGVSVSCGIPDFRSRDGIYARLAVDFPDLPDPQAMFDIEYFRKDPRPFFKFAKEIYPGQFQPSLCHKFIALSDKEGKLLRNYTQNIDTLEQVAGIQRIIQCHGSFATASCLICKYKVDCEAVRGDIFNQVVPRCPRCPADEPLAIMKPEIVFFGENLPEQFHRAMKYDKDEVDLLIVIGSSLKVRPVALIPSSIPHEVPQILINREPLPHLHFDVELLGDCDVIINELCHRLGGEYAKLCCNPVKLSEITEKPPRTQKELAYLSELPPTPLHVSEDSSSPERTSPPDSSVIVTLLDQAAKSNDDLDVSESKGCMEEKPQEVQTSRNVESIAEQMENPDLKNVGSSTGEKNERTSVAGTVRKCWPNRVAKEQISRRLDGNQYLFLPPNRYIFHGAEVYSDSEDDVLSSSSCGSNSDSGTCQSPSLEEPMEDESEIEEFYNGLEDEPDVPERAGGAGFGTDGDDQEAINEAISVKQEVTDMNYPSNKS
# Test: NVS_ENZ_hSIRT1: NovaScreen (NVS) Enzymatic Assay for human Sirtuin 1 (SIRT1) (AID 2283219)
# Summary of the method: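 Cell-free recombinant SIRT1 with a fluorescent substrate; substrate and product separated by electrophoretic mobility shift and read by fluorescence intensity, 1 h after dosing. Primary screen at 25 uM in duplicate; hits re-run in concentration-response up to 50 uM, relative to DMSO.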
SMILES,outcome,AC50
N#Cc1c(Cl)c(Cl)c(Cl)c(C#N)c1Cl,inactive,
ClC1C(Cl)C(Cl)C(Cl)C(Cl)C1Cl (centres undefined),inactive,
CC[C@H](C)[C@H]1O[C@]2(C=C[C@@H]1C)C[C@@H]1C[C@@H](C/C=C(\C)[C@@H](O[C@H]3C[C@H](OC)[C@@H](O[C@H]4C[C@H](OC)[C@@H](O)[C@H](C)O4)[C@H](C)O3)[C@@H](C)/C=C/C=C3\CO[C@@H]4[C@H](O)C(C)=C[C@@H](C(=O)O1)[C@]34O)O2 (tested in a mixture with another compound),,17.2 µM (active)
CCC(C)Nc1c([N+](=O)[O-])cc(C(C)(C)C)cc1[N+](=O)[O-] (centres undefined),inactive,

# Biological target: human Sirtuin 3 (SIRT3), SIRT3 (gene 23410) (UniProt Q9NTG7)
# Sequence (Q9NTG7 whole entry, looked up): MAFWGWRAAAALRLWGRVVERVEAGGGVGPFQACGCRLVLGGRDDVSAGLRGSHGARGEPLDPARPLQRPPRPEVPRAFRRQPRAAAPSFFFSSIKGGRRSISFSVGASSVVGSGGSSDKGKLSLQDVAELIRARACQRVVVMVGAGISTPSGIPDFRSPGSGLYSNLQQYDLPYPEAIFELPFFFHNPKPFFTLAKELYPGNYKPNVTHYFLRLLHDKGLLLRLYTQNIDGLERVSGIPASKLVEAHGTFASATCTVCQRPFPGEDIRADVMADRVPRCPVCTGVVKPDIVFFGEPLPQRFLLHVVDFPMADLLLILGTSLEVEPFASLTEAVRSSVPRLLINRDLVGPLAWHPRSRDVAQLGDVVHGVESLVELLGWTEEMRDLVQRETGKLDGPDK
# Test: NVS_ENZ_hSIRT3: NovaScreen (NVS) Enzymatic Assay for human Sirtuin 3 (SIRT3) (AID 2283222)
# Protocol: NVS_ENZ_hSIRT3 is a biochemical, single-readout assay that uses extracted gene-proteins in a cell-free assay. Measurements were taken 1 hour after chemical dosing in a 384-well plate.NVS_ENZ_hSIRT3 is one of one assay component(s) measured or calculated from the NVS_ENZ_hSIRT3 assay. It is designed to make measurements of enzyme activity, a form of enzyme reporter, as detected with fluorescence intensity signals by Fluorescence and electrophoretic mobility shift technology.Data from the assay component NVS_ENZ_hSIRT3 was analyzed into 1 assay endpoint. This assay endpoint, NVS_ENZ_hSIRT3, was analyzed in the positive analysis fitting direction relative to DMSO as the negative control and baseline of activity. Using a type of enzyme reporter, loss-of-signal activity can be used to understand changes in the enzymatic activity as they relate to the gene SIRT3. Furthermore, this assay endpoint can be referred to as a primary readout, because this assay has produced multiple assay endpoints where this one serves a enzymatic activity function. To generalize the intended target to other relatable targets, this assay endpoint is annotated to the hydrolase intended target family, where the subfamily is protein deacetylase.
# Binding assays used specific radioligands (tritiated, iodinated) with non-radioactive competitive displacement ligands in agonist or antagonist protocols (as indicated) and various reference compounds and inhibitors to titrate specific binding to receptors and transporters. Most enzyme assays (CYPs, kinases, phosphatases, proteases, HDACs) used recombinant protein and specific substrates (fluorescence mostly, some colorimetric and radioactive) and inhibitors, followed by a biochemical separation of substrate and product. All assays for the biochemical HTS were initially run in duplicate at a single concentration (10 uM for CYP450 assays and 25 uM for all others). […]
SMILES,AC50,outcome
CCC(C)(C)C(=O)OC1=C(c2ccc(Cl)cc2Cl)C(=O)OC12CCCCC2,25 µM (active),
CCCN(CCOc1c(Cl)cc(Cl)cc1Cl)C(=O)n1ccnc1,,inactive
CC[C@H](C)[C@H]1O[C@]2(C=C[C@@H]1C)C[C@@H]1C[C@@H](C/C=C(\C)[C@@H](O[C@H]3C[C@H](OC)[C@@H](O[C@H]4C[C@H](OC)[C@@H](O)[C@H](C)O4)[C@H](C)O3)[C@@H](C)/C=C/C=C3\CO[C@@H]4[C@H](O)C(C)=C[C@@H](C(=O)O1)[C@]34O)O2 (tested in a mixture with another compound),5.19 µM (active),

# Biological target: human Tropomyosin Receptor Kinase A (TRKA), NTRK1 (gene 4914) (UniProt P04629)
# Sequence (P04629 whole entry, looked up): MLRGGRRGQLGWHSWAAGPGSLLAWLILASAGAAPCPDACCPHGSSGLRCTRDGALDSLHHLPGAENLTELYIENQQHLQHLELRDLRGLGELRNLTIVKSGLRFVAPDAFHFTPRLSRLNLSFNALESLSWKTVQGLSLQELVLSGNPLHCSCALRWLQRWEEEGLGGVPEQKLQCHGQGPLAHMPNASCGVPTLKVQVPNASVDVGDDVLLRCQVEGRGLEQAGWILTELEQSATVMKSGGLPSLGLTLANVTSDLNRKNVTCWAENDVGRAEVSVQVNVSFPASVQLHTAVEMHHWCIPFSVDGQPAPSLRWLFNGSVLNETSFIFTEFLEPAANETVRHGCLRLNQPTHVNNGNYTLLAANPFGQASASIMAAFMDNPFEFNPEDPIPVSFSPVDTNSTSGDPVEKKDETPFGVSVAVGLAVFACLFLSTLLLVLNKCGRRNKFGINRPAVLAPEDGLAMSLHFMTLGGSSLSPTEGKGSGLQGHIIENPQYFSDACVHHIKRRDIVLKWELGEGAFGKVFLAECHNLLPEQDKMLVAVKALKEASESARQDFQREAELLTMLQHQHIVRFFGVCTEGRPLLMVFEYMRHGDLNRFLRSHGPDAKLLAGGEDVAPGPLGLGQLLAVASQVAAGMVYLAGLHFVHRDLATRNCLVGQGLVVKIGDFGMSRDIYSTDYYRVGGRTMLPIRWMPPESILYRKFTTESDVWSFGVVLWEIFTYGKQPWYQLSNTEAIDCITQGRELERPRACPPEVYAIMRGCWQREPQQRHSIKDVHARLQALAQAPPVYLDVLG
# Test: NVS_ENZ_hTrkA: NovaScreen (NVS) Enzymatic Assay for human Tropomyosin Receptor Kinase A (TRKA) (AID 2283224)
# Summary of the method: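 Compounds were screened at 25 uM in duplicate, then concentration series to a 50 uM top for those meeting threshold (e.g. 30% inhibition). Enzyme was recombinant human TrkA, incubated 1 h. Product formation was quantified by fluorescence after mobility-shift separation.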
SMILES,AC50,outcome
Oc1ccc(Cl)cc1Cc1ccccc1,9.39 µM (active),
CC(C)(C)C(O)/C(=C\c1ccc(Cl)cc1Cl)n1cncn1 (centres undefined),,inactive
O=S(=O)(O)C(F)(F)C(F)(F)C(F)(F)C(F)(F)C(F)(F)C(F)(F)C(F)(F)C(F)(F)F,36.5 µM (active) and 28.4 µM (active),

# Biological target: human Tyrosine Protein Kinase Receptor Tie-2 (Tie2), TEK (gene 7010) (UniProt Q02763)
# Sequence (Q02763 whole entry, looked up): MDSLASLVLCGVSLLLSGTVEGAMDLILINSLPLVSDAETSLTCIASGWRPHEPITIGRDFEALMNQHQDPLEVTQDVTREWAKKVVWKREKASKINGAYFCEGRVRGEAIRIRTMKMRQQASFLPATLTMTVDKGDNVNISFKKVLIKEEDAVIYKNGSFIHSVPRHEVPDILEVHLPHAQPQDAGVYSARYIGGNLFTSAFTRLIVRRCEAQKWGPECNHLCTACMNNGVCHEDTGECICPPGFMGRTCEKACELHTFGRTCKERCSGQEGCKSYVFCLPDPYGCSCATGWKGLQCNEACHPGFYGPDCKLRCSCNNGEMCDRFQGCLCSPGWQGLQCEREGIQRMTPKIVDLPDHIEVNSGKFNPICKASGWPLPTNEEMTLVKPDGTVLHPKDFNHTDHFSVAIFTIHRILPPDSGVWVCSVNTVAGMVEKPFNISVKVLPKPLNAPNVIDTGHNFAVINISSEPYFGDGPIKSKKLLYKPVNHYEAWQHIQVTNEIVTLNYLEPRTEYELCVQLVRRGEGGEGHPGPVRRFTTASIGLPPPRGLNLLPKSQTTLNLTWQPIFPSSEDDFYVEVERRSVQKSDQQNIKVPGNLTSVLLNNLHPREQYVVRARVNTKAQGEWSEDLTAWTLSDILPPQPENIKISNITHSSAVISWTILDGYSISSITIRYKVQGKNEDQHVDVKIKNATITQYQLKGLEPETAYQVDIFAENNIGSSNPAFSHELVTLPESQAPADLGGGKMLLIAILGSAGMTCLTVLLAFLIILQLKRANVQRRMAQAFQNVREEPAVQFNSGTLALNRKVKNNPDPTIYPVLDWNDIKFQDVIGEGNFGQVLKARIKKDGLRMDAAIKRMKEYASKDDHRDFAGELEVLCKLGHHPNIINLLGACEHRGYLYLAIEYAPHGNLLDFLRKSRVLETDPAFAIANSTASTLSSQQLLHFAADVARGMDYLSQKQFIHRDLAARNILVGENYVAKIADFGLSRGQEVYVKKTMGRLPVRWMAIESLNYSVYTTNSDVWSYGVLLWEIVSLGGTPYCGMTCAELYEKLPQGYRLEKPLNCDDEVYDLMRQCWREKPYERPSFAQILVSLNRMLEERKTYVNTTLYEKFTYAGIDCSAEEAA
# Test: NVS_ENZ_hTie2: NovaScreen (NVS) Enzymatic Assay for human Tyrosine Protein Kinase Receptor Tie-2 (Tie2) (AID 2283225)
# Summary of the method: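 Substrate and product were separated by mobility shift and detected by fluorescence after a 1-hour reaction with recombinant Tie2. Chemicals passing a 25 uM single-point screen were titrated to a maximum of 50 uM. Results were normalized to DMSO baseline.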
SMILES,outcome,AC50
Cc1cc(C)nc(NC(=O)NS(=O)(=O)c2ccccc2C(=O)OC2COC2)n1,inactive,
CC(C)(C)C(O)C(Oc1ccc(Cl)cc1)n1cncn1 (centres undefined),inactive,
CC(C)OC(=O)Nc1cccc(Cl)c1,inactive,
Oc1cc(Cl)ccc1Oc1ccc(Cl)cc1Cl,inactive,
OCCOc1ccccc1,inactive,
O=S(=O)(O)C(F)(F)C(F)(F)C(F)(F)C(F)(F)C(F)(F)C(F)(F)C(F)(F)C(F)(F)F,,8.09 µM (active) and 6.38 µM (active) and 5.3 µM (active)
CNC(=O)CSP(=S)(OC)OC,inactive,
CC[C@H](C)[C@H]1O[C@]2(C=C[C@@H]1C)C[C@@H]1C[C@@H](C/C=C(\C)[C@@H](O[C@H]3C[C@H](OC)[C@@H](O[C@H]4C[C@H](OC)[C@@H](O)[C@H](C)O4)[C@H](C)O3)[C@@H](C)/C=C/C=C3\CO[C@@H]4[C@H](O)C(C)=C[C@@H](C(=O)O1)[C@]34O)O2 (tested in a mixture with another compound),,36.1 µM (active)
O=C(NC(=O)c1c(F)cccc1F)Nc1ccc(OC(F)(F)C(F)OC(F)(F)F)c(Cl)c1 (centres undefined),inactive,
O=C(O)C(F)(F)C(F)(F)C(F)(F)C(F)(F)C(F)(F)C(F)(F)C(F)(F)F,,13.7 µM (active)
